In PubChem BioAssay (EPA / NIEHS):
Several values for one entry are separate records, joined by “and”; a condition that tells them apart may be missing. Equal entries are not always repeated. Results filed as inconclusive are left out. Where a structure was tested more than once in an assay, its records may differ in their call. Activity calls are given as the source filed them. How the source made its calls: active means hit-call score of the fitted dose curve at least 0.9, where 1 is the maximum; inconclusive means response in the unintended direction; inactive means score below 0.9.

system: turtle Estrogen Receptor (ERa), gene 101933533; experiment: ATG_trERa_XSP2: Attagene TRANS-FACTORIAL Multi-Species (XSP2) HepG2 Assay for turtle Estrogen Receptor (ERa) (AID 2283812);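 further: actives raise reporter signal above DMSO so AC50 reflects agonist activity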
Experimental: ATG_XSP2_multi-species_TRANS is a cell-based, multiplexed assay created by modifying the existing Attagene TRANS-FACTORIAL system to include a panel of nuclear receptors from some or all the following species: human (Homo sapiens), mouse (Mus musculus), frog (Xenopus laevis), zebrafish (Danio rerio), chicken (Gallus gallus), and turtle (Chrysemys picta). The ECOTOX-FACTORIAL format uses HepG2, a human liver cell line, with measurements taken at 24 hours after chemical dosing in a 24-well plate. Xsp2 included 3 nM 6-alpha-fluorotestosterone and 1.5 nM norgestrel to stimulate the androgen receptor.ATG_trERa_XSP2 is one of 29 assay components measured or calculated from the ATG_XSP2_multi-species_TRANS assay. It is designed to make measurements of mRNA induction, a form of inducible reporter, as detected with fluorescence intensity signals by Reverse transcription polymerase chain reaction (RT-PCR) and Capillary electrophoresis technology.The assay endpoint ATG_trERa_XSP2 was analyzed in the positive analysis fitting direction relative to DMSO as the negative control and baseline of activity. Using a type of inducible reporter, measures of mRNA for gain-of-signal activity can be used to understand the reporter gene at the transcription factor-level as they relate to the gene ER. Furthermore, this assay endpoint can be referred to as a primary readout, because this assay has produced multiple assay endpoints where this one serves a reporter gene function. To generalize the intended target to other relatable targets, this assay endpoint is annotated to the nuclear receptor intended target family, where the subfamily is steroidal.
Human liver HepG2 cells are transiently transfected with multiple reporter transcription units (MRTUs) in 6-well plates using FuGene 6 reagent (Roche; 3 ml FuGene/1 mg DNA). The MRTU constructs are regulated by a cis-regulating element (promoter). […] A major difference between the CIS and TRANS system is that in CIS activities of endogenous TFs are measured, whereas the TRANS assay evaluates changes in activities of exogenous, chimeric NR-Gal4 proteins. […] At the end of 24 hour incubation, total RNA was isolated using TriZol reagent (Invitrogen). The isolated RNA is then reverse-transcribed using oligo(dT) primer and Mo-MLV reverse transcriptase (Invitrogen) with DNAse I (Ambion) treatment for 30 min. The one-tenth of the produced cDNA was amplified by PCR using Taq DNA polymerase (Invitrogen) and two reporter sequence-specific primers. The PCR products were fluorescently labeled by primer extension with 6-arboxyfluorescein (6-FAM) 5'-labeled reporter sequence-specific primer (2 min at 95 C, 20 s at 68 C and 10 min at 72 C) and these products were digested with 5U of HpaI (New England Biolabs) for 2h at 37 C. The fragments were purified using Qiaquick PCR columns (Qiagen), analyzed on an ABI 3130xL genetic analyzer (Applied Biosystems) with peak positions identified by using a set of X-rhodamine (ROX)-labeled MapMarker1000 molecular weight standards (BioVentures). The raw capillary electrophoresis data was processed using Attagraph software (Attagene).

**Q.** With c1cc2ccc3cccc4ccc(c1)c2c34 as the molecule, how does the AC50 read?
**A.** 167 µM (active) and 27.8 µM (active)

**Q.** With CC(c1ccc(O)cc1)(c1ccc(O)cc1)c1ccc(O)cc1 as the molecule, how does the outcome read?
**A.** inactive

**Q.** Clc1ccc(C(c2ccccc2Cl)C(Cl)(Cl)Cl)cc1 (stereo not drawn) was tested. Which AC50 did it give?
**A.** 1.14 µM (active)

**Q.** Cc1cc(-c2ccc(N)c(C)c2)ccc1N was tested. Which AC50 did it give?
**A.** 6.32 µM (active) and 13.2 µM (active)

**Q.** Which AC50 does the source give for CC(C)(c1ccccc1)c1ccc(O)cc1 here?
**A.** 0.516 µM (active)

**Q.** How did the AC50 turn out when Oc1ccc(C(c2ccc(O)cc2)(C(F)(F)F)C(F)(F)F)cc1 was run?
**A.** 0.226 µM (active)

**Q.** For ClC(Cl)=C(c1ccc(Cl)cc1)c1ccc(Cl)cc1, which AC50 is on record?
**A.** 10 µM (active)

**Q.** With CC(C)(O)C(=O)Nc1ccc([N+](=O)[O-])c(C(F)(F)F)c1 as the molecule, how does the outcome read?
**A.** inactive

**Q.** For CCC(=O)O[C@H]1CC[C@H]2[C@@H]3CCC4=CC(=O)CC[C@]4(C)[C@H]3CC[C@]12C, which AC50 is on record?
**A.** 17.3 nM (active) and 5.27 nM (active)

**Q.** With CCOC(=O)C(O)(c1ccc(Cl)cc1)c1ccc(Cl)cc1 as the molecule, how does the AC50 read?
**A.** 6.68 µM (active)

**Q.** And the outcome?
**A.** inactive

**Q.** Which AC50 does the source give for C[C@]12CCC(=O)C=C1CC[C@@H]1[C@@H]2CC[C@]2(C)C(=O)CC[C@@H]12 here?
**A.** 12.9 nM (active) and 12 nM (active)

**Q.** How did the AC50 turn out when C[C@]12CCC(=O)C=C1CC[C@@H]1[C@@H]2CC[C@@]2(C)[C@H]1CC[C@]2(C)O was run?
**A.** 0.0021 µM (active)
